Test results as given in PubChem BioAssay (NCI).
Values joined by “and” are separate entries in the source; they are usually repeats but may differ in a detail not shown here. Identical values can stand only once. The panel holds about 79,000 compounds, 15% with a hit somewhere; the sample as a whole holds those more often. Active and inactive are the calls of the source. Rule as the data show it: active = growth inhibition above about 70%; inactive = the rest.

Assays:
[1] = NCI Yeast Anticancer Drug Screen. Data for the rad50 strain (AID 155);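 also: 0% = growth of vehicle-only cultures of the same strain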; settings: S. cerevisiae rad50 strain growth inhibition, stronger effect = higher value
In short: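 DNA repair mutant yeast, compound exposure, growth read-out; inhibition is taken relative to vehicle.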

[2] = NCI Yeast Anticancer Drug Screen. Data for the mec2-1 strain (AID 157); settings: S. cerevisiae mec2-1 strain, stronger effect = higher value
In short: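 Test agents were screened against the mec2-1 yeast strain, with defined DNA repair or cell cycle alteration. Growth was scored as inhibition against vehicle-only controls.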

[3] = NCI Yeast Anticancer Drug Screen. Data for the sgs1 mgt1 strain (AID 161);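 also: 0% = growth of cultures given vehicle only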; settings: S. cerevisiae sgs1 mgt1 strain, stronger effect = higher value
In short: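 Mutant yeast exposed to compound; growth scored against vehicle-only wells.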

[4] = NCI Yeast Anticancer Drug Screen. Data for the cln2 rad14 strain (AID 165);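 also: 0% = growth equal to vehicle treated cultures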; settings: S. cerevisiae cln2 rad14 strain, stronger effect = higher value
In short: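 Growth of compound-exposed yeast (cln2 rad14 genotype) measured and expressed as inhibition relative to vehicle.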

[5] = NCI Yeast Anticancer Drug Screen. Data for the bub3 strain (AID 167); settings: S. cerevisiae bub3 mutant strain, stronger effect = higher value
In short: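 In this screen, a yeast mutant lacking normal mitotic checkpoint function is challenged with compound. Relative growth versus vehicle gives the inhibition value.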

[6] = NCI Yeast Anticancer Drug Screen. Data for the mlh1 rad18 strain (AID 175); settings: S. cerevisiae mlh1 rad18 strain growth inhibition, stronger effect = higher value
In short: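 In this whole-cell yeast screen, a strain with altered DNA damage repair is challenged with compound, and its growth is measured against matched vehicle-treated controls.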

[7] = at 5.0 µM (retest, dose inferred, filed as 0.5)
[8] = at 50.0 µM (retest, dose inferred, filed as 5.0)

Measured: growth inhibition

COc1ccccc1/C=C(/C)[N+](=O)[O-]
inactive: [2]; [7] 35% and 21% | [3]; [7] 34% and 55% | [4]; [7] 13% and 12% | [5]; [7] 34% and 27% | [6]; [7] 34% and -4%
active: [1]; [7] 96% | [1]; [8] 99% | [1]; at 50.0 µM 99.5% | [2]; [8] 99% and 100% | [2]; at 50.0 µM 99.8% | [3]; [8] 99% and 100% | [3]; at 50.0 µM 99.2% | [4]; [8] 99% | [4]; at 50.0 µM 99.5% | [5]; [8] 99% and 100% | [5]; at 50.0 µM 99.8% | [6]; [8] 99% | [6]; at 50.0 µM 99.5%

Cc1cccc(OCC(O)CN2CC2)c1 (configuration not stated)
active: [1]; at 50.0 µM 87.4% | [2]; at 50.0 µM 89.8% | [3]; [8] 78% | [3]; at 50.0 µM 89.4% | [4]; at 50.0 µM 87.8% | [5]; at 50.0 µM 87.8% | [6]; [8] 95% | [6]; at 50.0 µM 88.5%
inactive: [1]; [7] 2% | [1]; [8] 64% | [2]; [7] 4% | [2]; [8] 52% | [3]; [7] 4% | [4]; [7] 4% | [4]; [8] 34% | [5]; [7] -1% | [5]; [8] 34% | [6]; [7] 2%

CC(C)(C)OC(=O)NC(CSC(c1ccccc1)(c1ccccc1)c1cccs1)C(=O)O (configuration not stated)
inactive: [1]; [7] 7% | [2]; [7] 17% | [2]; at 50.0 µM 69.2% | [3]; [7] 7% | [4]; [7] 23% | [5]; [7] 9% | [5]; at 50.0 µM 14.2% | [6]; [7] 12%
active: [1]; [8] 97% | [1]; at 50.0 µM 95.7% | [2]; [8] 99% | [3]; [8] 99% | [3]; at 50.0 µM 96.5% | [4]; [8] 99% | [4]; at 50.0 µM 78.8% | [5]; [8] 99% | [6]; [8] 99% | [6]; at 50.0 µM 83.2%

CCNC(C)(C)C(SS)c1ccc(Br)cc1 (configuration not stated)
inactive: [1]; [7] 6% | [1]; [8] 10% | [1]; at 50.0 µM 66.3% | [2]; [7] 2% | [2]; [8] -3% | [2]; at 50.0 µM 57.1% | [3]; [7] -3% | [3]; [8] 18% | [4]; [7] 25% | [4]; [8] 33% | [4]; at 50.0 µM 34.9% | [5]; [7] -15% | [5]; [8] 17% | [6]; [7] -21% | [6]; [8] 20%
active: [3]; at 50.0 µM 73.8% | [5]; at 50.0 µM 84.8% | [6]; at 50.0 µM 78.6%
